Screening data from PubChem BioAssay.
Shown are actives, neighbours in structure and some others; about 2.7% of the full set was active somewhere.
eIF4E 4G PPI: eIF4E–eIF4G protein interaction inhibitors, primary screen, biochemical, uHTS, TR-FRET, eIF4GI fragment. inhibition, % at 21.7 µM. Eukaryotic translation initiation factor 4E (Mus musculus) + Eukaryotic translation …. 0.37% of 220,000 active. TR-FRET eIF4E-eIF4GI(517-606) binding, 2 h;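 active means inhibition above about 30%, limit read from the data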
Mcl-1 Bim block: inhibitors of Bim peptide binding to Mcl-1, primary screen, biochemical, bead-based flow cytometry, multiplex | Induced myeloid leukemia cell differentiation protein Mcl-1 (Homo sapiens), Q07820 | Bim peptide-Mcl-1 binding | inhibition, % at 10 µM | 0.1% of 190,000 active; in the data active means inhibition above about 40%
Target sequence (Q07820 whole entry, looked up): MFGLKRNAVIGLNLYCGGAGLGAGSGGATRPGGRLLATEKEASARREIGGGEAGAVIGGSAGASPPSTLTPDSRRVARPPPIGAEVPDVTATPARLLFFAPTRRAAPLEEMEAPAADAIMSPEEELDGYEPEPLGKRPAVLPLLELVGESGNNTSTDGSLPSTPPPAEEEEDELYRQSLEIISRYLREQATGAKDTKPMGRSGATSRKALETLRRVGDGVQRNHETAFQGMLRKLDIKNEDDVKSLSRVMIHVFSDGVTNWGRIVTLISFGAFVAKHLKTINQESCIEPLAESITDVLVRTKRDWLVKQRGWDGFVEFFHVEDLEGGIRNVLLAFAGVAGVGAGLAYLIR
Mcl1-Noxa inh: Mcl-1/Noxa binding inhibitors, primary screen, biochemical, TR-FRET, 1536-well; Induced myeloid leukemia cell differentiation protein Mcl-1 (Homo sapiens), Q07820; TR-FRET Mcl-1/Noxa peptide binding, 2 h; inhibition, % at 21.7 µM; 1.5% of 220,000 active;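 active means compounds that cut the protein-peptide binding signal by more than 50% relative to plate controls in a single-dose test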;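 further: His-tagged Mcl-1 with rhodamine Noxa BH3 peptide and terbium anti-His antibody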
Pf gamet viab: late stage P. falciparum gametocyte viability inhibitors, primary screen, ATP luminescence, HTS | P. falciparum stage V gametocytes, 24 h | AID 743093, 2013 | inhibition, % at 10.9 µM | 0.065% of 150,000 active;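 active means inhibition above the mean plus 3 SD of compounds within the control limits, set per campaign, cut at about 38% in these data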
Mcl1 Bid PPI: Mcl-1/Bid binding inhibitors, primary screen, biochemical, TR-FRET, 1536-well; Induced myeloid leukemia cell differentiation protein Mcl-1 (Homo sapiens), Q07820; 0.97% of 220,000 active; inhibition, % at 21.7 µM; AID 1021, 2008; TR-FRET Mcl-1/Bid-Dy647 peptide binding;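 active means compounds that cut the binding signal by more than half at the single screening dose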;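 further: His-tagged Mcl-1 with europium anti-His antibody binding Bid BH3 peptide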
14-3-3 Bad inh: inhibitors of 14-3-3 zeta/Bad binding, primary screen, biochemical, TR-FRET, bovine 14-3-3 zeta; 14-3-3 protein zeta/delta (Bos taurus), P63103; TR-FRET 14-3-3zeta/Dy647-pBad peptide displacement, 1 h; inhibition, % at 21.7 µM; 0.71% of 220,000 active; AID 781, 2007;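 active means inhibition above about 70%, limit read from the data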
Target sequence (P63103 whole entry, looked up): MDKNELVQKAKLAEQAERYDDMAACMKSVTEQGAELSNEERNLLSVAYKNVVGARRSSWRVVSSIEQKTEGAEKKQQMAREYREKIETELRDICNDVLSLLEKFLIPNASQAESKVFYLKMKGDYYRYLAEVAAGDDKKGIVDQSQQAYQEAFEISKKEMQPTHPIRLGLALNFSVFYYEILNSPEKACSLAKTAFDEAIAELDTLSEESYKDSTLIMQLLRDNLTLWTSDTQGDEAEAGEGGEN
Of the large screens only hits and unclear results are named; the others gave an inactive call; [ ] = dose if it differs, or a comment.

N#Cc1c(NC(=O)CSc2ncnc3sccc23)oc(-c2ccco2)c1-c1ccco1	Mcl1-Noxa inh 96.9
CC(=O)c1ccc(Nc2ncnc3c2oc2ccccc23)cc1	14-3-3 Bad inh 72.0 (no result: Pf gamet viab)
CC(=O)c1ccc(-n2c(-c3cc(-c4ccco4)[nH]n3)n[nH]c2=S)cc1	Mcl1-Noxa inh 62.7 (no result: Pf gamet viab)
Cc1cc(-c2csc(NC(=O)c3ccccc3C(F)(F)F)n2)c(C)n1Cc1ccccc1	none (no result: Pf gamet viab)
Cc1ccc(CNc2ccc(O)cc2)cc1	Mcl1-Noxa inh 51.8 (no result: Pf gamet viab)
Cn1c(=O)oc2cc(S(=O)(=O)N3CCOCC3)ccc21	none (no result: Pf gamet viab)
CC(=O)c1ccc(NC(=O)Nc2ccc3c(c2)N(C)C(=O)CS3)cc1	Mcl1-Noxa inh 61
Cc1[nH]n(-c2ncc(-c3ccc(Cl)cc3)s2)c(=O)c1C(c1ccc(Cl)cc1)C(C#N)C#N (configuration not stated)	Mcl1-Noxa inh 92.4, Mcl1 Bid PPI 51.4 (no result: Pf gamet viab)
CC(C)(C)c1ccc(CN2N=Nc3ccccc3S2(=O)=O)cc1	Mcl1-Noxa inh 77.4 (no result: Pf gamet viab)
O=C(c1nn2c(C(F)(F)F)cc(-c3cccs3)nc2c1Cl)N1CCCc2ccccc21	none
COc1ccc(CCNC(=O)c2nnn(CC(=O)Nc3cccc(F)c3)c2N)cc1OC	none (no result: Pf gamet viab)
O=C(CN1CCN(C2CCCCC2)CC1)Nc1ccccc1-c1ccccc1	14-3-3 Bad inh 83 (no result: Pf gamet viab)
O=C(Nc1cccc(-c2nnc(-c3ccco3)o2)c1)C(c1ccccc1)c1ccccc1	none (no result: Mcl1-Noxa inh, Pf gamet viab)
CC(NCc1ccccc1)C1COc2ccccc2O1 (configuration not stated)	Mcl1 Bid PPI 60 (no result: Mcl1-Noxa inh)
NNC(=S)Nc1cc(S(=O)(=O)N2CCOCC2)ccc1N1CCOCC1	14-3-3 Bad inh 94
C/C(CCc1ccccc1)=N/NC(=O)C(=O)NC(C)c1ccccc1 (configuration not stated)	none (no result: Pf gamet viab)
CN(C(=O)CN(c1ccccc1)S(=O)(=O)c1ccc(F)cc1)C1CCS(=O)(=O)C1 (configuration not stated)	none (no result: Mcl-1 Bim block)
COc1ccc2nc(NC(=O)c3sc4nc(C)cc(C)c4c3N)sc2c1	Mcl1-Noxa inh 53 (no result: Mcl-1 Bim block)
NC(N)=N/N=C/c1ccc(Cl)c(Cl)c1	none (no result: Mcl-1 Bim block)
CC(=O)c1ccc(NC(=O)C(C)NCc2ccccc2Cl)cc1 (configuration not stated)	none
O=c1c2c3c(sc2[nH]c(=S)n1Cc1ccco1)CCC3	Mcl1-Noxa inh 76.0 (no result: Mcl-1 Bim block)
Oc1ccc(/C=N/Nc2nc(-c3cccnc3)nc3ccccc23)c(O)c1	Mcl1-Noxa inh 84, 14-3-3 Bad inh 83 (no result: Mcl-1 Bim block)
CC(C)N1C(=O)CCC1C(=O)O (configuration not stated)	none
Nc1cc2c(cc1[N+](=O)[O-])OCCO2	none
CCOC(=O)c1sc(N2N=C(C)C(N=Nc3cccc(C)c3)C2=O)nc1C (configuration not stated)	Mcl1 Bid PPI 86, 14-3-3 Bad inh 97 (no result: Mcl-1 Bim block)
CC(C)(C)C(=O)Nc1nc(C2CCCN2S(=O)(=O)c2ccc(Cl)cc2)cs1 (configuration not stated)	14-3-3 Bad inh 71 (no result: Pf gamet viab)
COc1ccc(-c2nnc(-c3ccc(Br)o3)o2)cc1OC	none
O=C(Nc1ccc2c(c1)OCCO2)c1ccccc1F	none
COC(=O)c1ccc(CSc2nc3ccccc3c(=O)n2Cc2ccco2)o1	none (no result: Pf gamet viab)
Cc1ccc2c(c1)C1CCCC3C1N2CC(=O)N3Cc1ccccc1 (configuration not stated)	Mcl1-Noxa inh 51 (no result: Pf gamet viab)
COC(=O)C1=C(C(=O)OC)C(c2ccc(OC)c(OC)c2)c2sc(=O)[nH]c2S1 (configuration not stated)	none
O=C1CCCC/C1=C\Nc1ccc(O)cc1	none (no result: Pf gamet viab)
CCN1CCN(C(c2ccccc2)c2nnnn2Cc2ccccc2)CC1 (configuration not stated)	none (no result: Pf gamet viab)
Cc1ccc(C)c(OCC(=O)N/N=C\c2cccn2C)c1	none
O=C(CSc1ccsc1[N+](=O)[O-])N1CCN(c2ccccc2)CC1	Mcl1-Noxa inh 65
Cc1nnc(SCCn2c(N(C)Cc3ccccc3)nc3c2c(=O)[nH]c(=O)n3C)s1	none (no result: Pf gamet viab)
C/C(Cc1nnn(-c2cc(C)on2)n1)=N\O	none (no result: Mcl-1 Bim block)
CN1CCN(CCCNC(=O)c2ccc(/C=C3\Sc4ccccc4N(Cc4ccc(F)cc4)C3=O)cc2)CC1	eIF4E 4G PPI 35.0, 14-3-3 Bad inh 73.5
O=c1c2ccccc2sn1-c1nccs1	eIF4E 4G PPI 68
COC(=O)CCC(=O)OC1(C)C(=O)C=C2C=C3CCCN3C=C2C1=O (configuration not stated)	Mcl1-Noxa inh 53.6 (no result: Mcl-1 Bim block)
CN(C)c1ccnc(-n2cccc2/C=N/OCc2cccc(F)c2)c1C#N	14-3-3 Bad inh 80
CCCCCn1c(N)c(-c2nc3ccccc3o2)c2c([N+](=O)[O-])nn(CC)c(=O)c21	Mcl1-Noxa inh 97, Mcl1 Bid PPI 60
Cc1ccc(Nc2nc(-c3cccnc3)nc3ccccc23)cc1	none (no result: Mcl-1 Bim block)
COc1ccc(/C=C2\C(=O)NC(=S)N2C(=O)c2ccc(C)cc2)cc1	Mcl1-Noxa inh 77.4, Mcl1 Bid PPI 55.5, 14-3-3 Bad inh 78.8[fluorescence artefact?]
CCc1c(C)sc(NC(=O)C2CCCCC2C(=O)O)c1C(N)=O (configuration not stated)	eIF4E 4G PPI 55 (no result: Pf gamet viab)
CCC(C)NCCCOc1c(C)cc(C)cc1Br (configuration not stated)	Mcl1-Noxa inh 118.9 (no result: Pf gamet viab)
COc1cc(C(=O)Nc2ccc(Br)cc2C(=O)c2cc(OC)c(OC)c(OC)c2)cc(OC)c1OC	none (no result: Pf gamet viab)
CC(C)(C)C(=O)N1CCN(c2nc3ccccc3o2)CC1	none
COc1ccc(C2CC(c3cccs3)=NN2S(C)(=O)=O)cc1OC (configuration not stated)	none (no result: Pf gamet viab)
Cc1cc(N/N=C/c2ccc(O)c(C)c2O)nc(-c2ccccc2O)n1	Mcl1-Noxa inh 89, Mcl1 Bid PPI 75 (no result: Pf gamet viab)
CC(=O)Nc1ccc(Nc2nc(C)nc3c2oc2ccccc23)cc1	none
COCCn1nnnc1CN(Cc1ccco1)Cc1cc2cc3c(cc2[nH]c1=O)OCO3	Mcl-1 Bim block 43
CC(C)(C)/C(O)=C(/C#N)c1nc2ccccc2[nH]1	none
CN1CCN(c2cc3c(c4c2[nH]c2ccccc24)C(=O)CC(C)(C)C3)CC1	Mcl1-Noxa inh 54 (no result: Pf gamet viab)
O=C(O)Cc1sc(N/N=C\c2ccccc2)nc1-c1ccccc1	Mcl1-Noxa inh 62
O=c1ccc2[n+]([O-])c3ccc(O)cc3oc-2c1	Mcl1-Noxa inh 73.7 (no result: Mcl-1 Bim block)
